TRPM1 prom inh: reduces MITF-dependent TRPM1 promoter luciferase signal | SK-MEL-5 TRPM1 promoter luciferase, 24 h | inhibition, % at 12.5 µM | 0.83% of 330,000 active | AID 488899;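 active = mean inhibition across replicates of 60% or more, whatever share of single replicates reaches that level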
Shn3 3UTR inh: inhibitors of Schnurri-3 3'UTR reporter in osteoblasts. inhibition, % at 12.5 µM. Clone20 osteoblast Shn3 3'UTR firefly luciferase, 24 h. 0.52% of 360,000 active;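 active = mean inhibition of at least 75% with every replicate also reaching 75%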
CF NFkB block: inhibitors of cystic fibrosis induced NF-kB; KKLEB NF-kB-GFP reporter, PAF-induced, GFP fluorescence overnight; inhibition, % at 5 µM; 0.86% of 360,000 active;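 active = at least 50% inhibition at 5 µM, scaled per plate between neutral and stimulator controls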;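 note: PAF is a Pseudomonas aeruginosa culture filtrate used as stimulus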
HIF-2a block: HIF-2a inhibition; 786-0 RCC cells HIF-2a reporter, luciferase luminescence, overnight; inhibition, % at 18.8 µM; 0.72% of 360,000 active; AID 624352;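 active = inhibition of the luminescence signal of 40% or more relative to plate controls, in a single-dose primary screen at 18.75 µM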
Peg3 prom inh: inhibitors of Peg3 promoter; HeLa PEG-Prom luciferase reporter, luminescence, overnight; inhibition, % at 20 µM; 1.7% of 360,000 active; AID 588405;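 active = inhibition of at least 50% at 20 µM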
KKLEB tox: reduces viability of KKLEB cystic fibrosis airway cells. KKLEB CF airway cells viability, ATPlite luminescence, overnight; active compounds read low; cells stimulated with P. aeruginosa culture filtrate. activity change (cytotoxicity), % at 5 µM. 0.36% of 360,000 active. AID 602141;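 active = corrected activity change at or below -50% at 5 µM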
Mdm2-MdmX confirm: confirmation of inhibitors of human Mdm2/MdmX interaction, set 2. shares compounds with HIF-2a block. SaOS-2 split-luciferase Mdm2/MdmX complementation, luminescence. inhibition, % at 8 µM. 99% of 740 active;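 active = mean inhibition of the luminescence signal across two replicates at or above 26 percent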
Target sequence (O15151 whole entry, looked up): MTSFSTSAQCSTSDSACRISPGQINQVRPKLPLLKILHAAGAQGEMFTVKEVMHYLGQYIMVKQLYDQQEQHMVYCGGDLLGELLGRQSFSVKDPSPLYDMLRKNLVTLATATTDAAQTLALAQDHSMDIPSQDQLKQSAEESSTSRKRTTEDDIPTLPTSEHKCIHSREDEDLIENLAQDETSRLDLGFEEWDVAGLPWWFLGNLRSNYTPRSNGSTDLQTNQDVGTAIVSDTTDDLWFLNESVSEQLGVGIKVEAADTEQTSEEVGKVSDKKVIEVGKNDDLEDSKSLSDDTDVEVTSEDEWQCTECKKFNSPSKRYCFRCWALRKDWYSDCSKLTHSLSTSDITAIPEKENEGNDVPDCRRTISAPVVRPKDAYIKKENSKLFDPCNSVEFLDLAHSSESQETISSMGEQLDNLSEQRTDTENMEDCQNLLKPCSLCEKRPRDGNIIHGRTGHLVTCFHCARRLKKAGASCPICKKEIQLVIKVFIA
Target sequence (Q00987 whole entry, looked up): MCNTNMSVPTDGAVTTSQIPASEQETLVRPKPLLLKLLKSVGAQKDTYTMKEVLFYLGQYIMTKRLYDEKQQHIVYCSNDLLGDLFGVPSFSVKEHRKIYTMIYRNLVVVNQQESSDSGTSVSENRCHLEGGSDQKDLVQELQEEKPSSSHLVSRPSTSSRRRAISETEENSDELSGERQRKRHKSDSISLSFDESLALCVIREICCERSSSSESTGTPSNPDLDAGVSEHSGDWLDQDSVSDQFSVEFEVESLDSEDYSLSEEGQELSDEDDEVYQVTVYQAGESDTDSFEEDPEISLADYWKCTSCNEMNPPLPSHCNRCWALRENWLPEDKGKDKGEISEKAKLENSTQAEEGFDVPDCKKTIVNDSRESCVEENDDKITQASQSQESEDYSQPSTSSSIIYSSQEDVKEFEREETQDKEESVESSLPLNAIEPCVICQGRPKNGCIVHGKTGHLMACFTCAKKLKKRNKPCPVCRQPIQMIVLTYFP
HIF-2a conf: confirmation of HIF-2a inhibitors; 786-0 RCC cells, HIF-2a luciferase reporter luminescence, overnight; shares compounds with HIF-2a block; AID 651580; inhibition, % at 18.8 µM; 56% of 1,800 active;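 active = mean inhibition across four replicates of at least 40 percent at the single tested concentration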
HIF-1a cs: inhibits HIF-1a reporter, a counter-screen for HIF-2a inhibitors; MiaPaCa-2 HIF-1a luciferase reporter, desferoxamine, overnight; shares compounds with HIF-2a block; 72% of 1,800 active; inhibition, % at 18.8 µM;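 active = mean inhibition of the reporter signal across four replicates at the single tested dose of 50% or more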
Of the large screens only hits and unclear results are named; the others gave an inactive call (follow-up assays come after a bar, where shown). In the library only some 2.8% were active in any assay of this set; here they are far more common.

O=C(c1ccoc1)N1CCN(c2cc(-c3ccccc3)nc3cc(-c4ccc(Br)cc4)nn23)CC1	none (no result: TRPM1 prom inh)
O=C(NNC(=O)c1cccc2ccccc12)c1ccc2c(c1)OCO2	none
COC(=O)c1c(C)n(-c2ccccc2)c2ccc(O)cc12	none
CCN1C[C@@H]2[C@@H]3C(=O)N(C)C(=O)[C@@H]3[C@](C)(C1=O)N2C(=O)c1ccc(C(F)(F)F)cc1	none
CC(C)CC(N)c1csc(Nc2ccccn2)n1 (stereo not drawn)	none (no result: TRPM1 prom inh)
COc1ccc(Cc2nnc(N/N=C/c3ccc(Br)cc3)[nH]c2=O)cc1OC	none (no result: Shn3 3UTR inh)
COc1cc(OC)c2c(-c3ccccc3)cc(=O)oc2c1C(CCN1CCCC(C)C1)c1ccc2c(c1)OCO2 (stereo not drawn)	none
COc1ccc(OC)c(NC(=O)c2nc(S(=O)(=O)Cc3ccccc3)ncc2Cl)c1	TRPM1 prom inh 95, Shn3 3UTR inh 97, CF NFkB block 89, HIF-2a block 89, Peg3 prom inh 106, KKLEB tox -105 | Mdm2-MdmX confirm 103 | HIF-2a conf 99 | HIF-1a cs 104
O=C(NCCCn1ccnc1)C(=O)c1c[nH]c2ccccc12	none
O=C(NCCCc1ccccc1)c1cccc(Br)c1	none
O=c1c(Br)c(Br)cnn1-c1ccccc1	TRPM1 prom inh 92, Shn3 3UTR inh 98, CF NFkB block 90, HIF-2a block 96, Peg3 prom inh 108, KKLEB tox -85 | HIF-2a conf 99 | HIF-1a cs 107
COc1ccc(OC)c(S(=O)(=O)NC(=O)C2(C)CCN2C(=O)CC2CCCC2)c1 (stereo not drawn)	none (no result: TRPM1 prom inh)
O=C(O)c1cccc(CSc2nnc(-c3ccc(Cl)cc3)o2)c1	HIF-2a block 70 | HIF-2a conf 80 | HIF-1a cs inactive
COc1ccc(-c2cnc3c(NC=O)cc(-c4cccc(NS(C)(=O)=O)c4)cn23)cc1OC	CF NFkB block 93, HIF-2a block 51, Peg3 prom inh 69, KKLEB tox -62 (no result: TRPM1 prom inh) | HIF-2a conf 79 | HIF-1a cs inactive
COc1ccc(NC(=O)C(=O)NCC2CCCN2S(=O)(=O)c2ccc(C)cc2)cc1 (stereo not drawn)	TRPM1 prom inh 71.8, CF NFkB block 52.0, HIF-2a block 42.2 | HIF-2a conf inactive | HIF-1a cs inactive
COc1ccc(/C=C2\CN(Cc3ccccc3)C/C(=C\c3ccc(OC)c(O)c3)C2=O)cc1O	TRPM1 prom inh 98, Shn3 3UTR inh 96, CF NFkB block 100, Peg3 prom inh 102, KKLEB tox -69 | Mdm2-MdmX confirm 102
CCCNC(=O)c1cn(CC)c2cc(N3CCN(C(=O)c4ccco4)CC3)c(F)cc2c1=O	none
C(=N\Nc1nc2ccccc2s1)/c1ccccn1	none (no result: TRPM1 prom inh, Shn3 3UTR inh, CF NFkB block, HIF-2a block, Peg3 prom inh, KKLEB tox) | Mdm2-MdmX confirm 95.2
Cc1ccc(S(=O)(=O)N2CC(=O)N3CCN(CCN)C3C2)cc1 (stereo not drawn)	none
O=S(=O)(c1ccc(S(=O)(=O)N2CCCC2)cc1)N1CCCCCC1	none
Nc1ccc(C2(c3ccc(N)cc3)c3ccccc3C(=O)c3ccccc32)cc1	HIF-2a block 42.5 | HIF-2a conf inactive | HIF-1a cs 54.9
CC(=O)N1c2ccc(S(=O)(=O)NCC3CCC(C(=O)Nc4ncccc4C)CC3)cc2CC1C (stereo not drawn)	none
COc1ccc(C(=O)c2sc(Nc3ccccc3)nc2N)cc1	none
NC(=O)c1ccccc1NC(=O)c1ccccc1Cl	none
Cc1ccc(C(=O)C=CC=Cc2ccccc2)cc1	none (no result: TRPM1 prom inh)
COc1cccc(-n2c(SCC(=O)Nc3cc(C)on3)nc3c([nH]c4ccccc43)c2=O)c1	HIF-2a block 39 (no result: TRPM1 prom inh) | HIF-2a conf inactive | HIF-1a cs inactive
Cc1ccc(C(=O)C(C(=O)/C=C/c2ccccc2)=C2SCCCS2)cc1	TRPM1 prom inh 86.2, HIF-2a block 92.9, Peg3 prom inh 109.5 | Mdm2-MdmX confirm 103.2 | HIF-2a conf 86.3 | HIF-1a cs 102.9
N#CC1=C(N)Oc2n[nH]c(-c3cccs3)c2C1C1CCCCC1 (stereo not drawn)	HIF-2a block 40 | HIF-2a conf inactive | HIF-1a cs inactive
COc1ccc(NS(=O)(=O)c2cccc(C(=O)N/N=C/c3c(F)c(F)c(F)c(F)c3F)c2)cc1	HIF-2a block 50.8, Peg3 prom inh 94.7 | HIF-2a conf inactive | HIF-1a cs 80.2
O=[N+]([O-])c1c(Nc2cccc(O)c2)cc(Cl)c2nonc12	TRPM1 prom inh 77, Shn3 3UTR inh inconclusive, CF NFkB block 91, HIF-2a block 90, Peg3 prom inh 103, KKLEB tox -92 | Mdm2-MdmX confirm 104 | HIF-2a conf 95 | HIF-1a cs 105
O=C(c1ccccc1NS(=O)(=O)c1ccc(F)cc1F)N1CCCCC1	none
CCOC(=O)n1c2ccccc2c(=O)n1CCO	none (no result: TRPM1 prom inh)
CC(=O)Nc1cccc(-c2cnc(N)c(C(=O)c3cccnc3)n2)c1	CF NFkB block 75, HIF-2a block 41, Peg3 prom inh 71 | Mdm2-MdmX confirm 102
O=C(NCc1ccco1)/C(=C/c1cccc(C(F)(F)F)c1)c1nc2ccccc2[nH]1	HIF-2a block 41.1, Peg3 prom inh 50.3 | HIF-2a conf inactive | HIF-1a cs 55.5
COC(=O)C1=C(C)N(Cc2ccccc2)C(=NCc2cccc(C(F)(F)F)c2)N[C@H]1c1cccc(C(F)(F)F)c1	TRPM1 prom inh 96, Peg3 prom inh 99 | Mdm2-MdmX confirm 102
CNS(=O)(=O)c1cccc(C(=O)OCc2cc(=O)oc3c(C)c(O)ccc23)c1	none
COc1ccc(NS(=O)(=O)c2cc(NC(=O)/C=C/c3ccccc3OC)ccc2N2CCCCC2)cc1	none
COc1ccc(N2CCN(C(=O)c3cc(-c4cccs4)nc4ccccc34)CC2)cc1	none
Cc1ccc(C(=O)COC(=O)CCC(=O)NC2CCCCC2)cc1C	none
CCCN(CCC)S(=O)(=O)c1ccc(N2CCCC2=O)c([N+](=O)[O-])c1	none
O=C(O)c1cccc(-c2nc3ccccc3[nH]2)c1	HIF-2a block 69, Peg3 prom inh 55 | HIF-2a conf 55 | HIF-1a cs inactive
FC(F)(F)c1nc2ccccc2n2c(-c3ccc(Cl)cc3)nnc12	TRPM1 prom inh 76.2, CF NFkB block 75.8, HIF-2a block 46.3, Peg3 prom inh 51.0, KKLEB tox -55.5 | HIF-2a conf inactive | HIF-1a cs 86.3
Oc1ccc(CN2CCCCC2)c2cccnc12	none
Cc1cc(Cl)ccc1OC(C)C(=O)Nc1ccc(C(=O)Nc2ccccc2C(=O)O)cc1 (stereo not drawn)	none
COc1ccc(C(=O)/C(=C\c2ccco2)N2C=CC=CC2=C(C#N)C#N)cc1	TRPM1 prom inh 95.6, Shn3 3UTR inh 97.1, CF NFkB block 93.7, HIF-2a block 96.0, Peg3 prom inh 104.5, KKLEB tox -87.1 | Mdm2-MdmX confirm 100.2
O=S(=O)(c1ccc2c(c1)C(=NO)c1cc(S(=O)(=O)N3CCCCC3)ccc1-2)N1CCCCC1	TRPM1 prom inh 88, Shn3 3UTR inh 98, CF NFkB block 100, HIF-2a block 87, Peg3 prom inh 86, KKLEB tox -106 | HIF-2a conf 82 | HIF-1a cs 103
COc1ccccc1-[n+]1c(C)cc(/C=C2\Sc3ccccc3N2C)cc1C	TRPM1 prom inh 92.5, HIF-2a block 57.4, Peg3 prom inh 67.3 | Mdm2-MdmX confirm 103.2

Compound activity deposited in PubChem by several laboratories.
